Assay results from PubChem BioAssay (EPA / NIEHS).
Inconclusive results are not listed. Calls of active or inactive are those of the source. The calls were made as follows: active = hit-call score of the fitted dose curve at least 0.9, where 1 is the maximum; inconclusive = response in the unintended direction; inactive = score below 0.9.

Molecular target: Steroid hormone receptor ERR1 (Homo sapiens) (UniProt P11474)
Test: ATG_ERRa_TRANS: Attagene TRANS-FACTORIAL HepG2 Assay for human Estrogen-Related Receptor alpha (ERRa) (AID 2282971)
Conditions: HepG2 Attagene TRANS reporter, ERRa transactivation
Procedure: ATG_TRANS is a cell-based, multiplexed-readout assay that uses HepG2, a human liver cell line, with measurements taken at 24 hours after chemical dosing in a 24-well plate.ATG_ERRa_TRANS is one of 30 assay component(s) measured or calculated from the ATG_TRANS assay. It is designed to make measurements of mRNA induction, a form of inducible reporter, as detected with fluorescence intensity signals by Reverse transcription polymerase chain reaction (RT-PCR) and Capillary electrophoresis technology.Data from the assay component ATG_ERRa_TRANS was analyzed into 1 assay endpoint. This assay endpoint, ATG_ERRa_TRANS, was analyzed in the positive analysis fitting direction relative to DMSO as the negative control and baseline of activity. Using a type of inducible reporter, measures of mRNA for gain-of-signal activity can be used to understand the reporter gene at the transcription factor-level as they relate to the gene ESRRA. Furthermore, this assay endpoint can be referred to as a primary readout, because this assay has produced multiple assay endpoints where this one serves a reporter gene function. To generalize the intended target to other relatable targets, this assay endpoint is annotated to the nuclear receptor intended target family, where the subfamily is steroidal.
Human liver HepG2 cells are transiently transfected with multiple reporter transcription units (MRTUs) in 6-well plates using FuGene 6 reagent (Roche; 3 ml FuGene/1 mg DNA). The MRTU constructs are regulated by a cis-regulating element (promoter). […] A major difference between the CIS and TRANS system is that in CIS activities of endogenous TFs are measured, whereas the TRANS assay evaluates changes in activities of exogenous, chimeric NR-Gal4 proteins. […] At the end of 24 hour incubation, total RNA was isolated using TriZol reagent (Invitrogen). The isolated RNA is then reverse-transcribed using oligo(dT) primer and Mo-MLV reverse transcriptase (Invitrogen) with DNAse I (Ambion) treatment for 30 min. The one-tenth of the produced cDNA was amplified by PCR using Taq DNA polymerase (Invitrogen) and two reporter sequence-specific primers. The PCR products were fluorescently labeled by primer extension with 6-arboxyfluorescein (6-FAM) 5'-labeled reporter sequence-specific primer (2 min at 95 C, 20 s at 68 C and 10 min at 72 C) and these products were digested with 5U of HpaI (New England Biolabs) for 2h at 37 C. The fragments were purified using Qiaquick PCR columns (Qiagen), analyzed on an ABI 3130xL genetic analyzer (Applied Biosystems) with peak positions identified by using a set of X-rhodamine (ROX)-labeled MapMarker1000 molecular weight standards (BioVentures). The raw capillary electrophoresis data was processed using Attagraph software (Attagene).

Chain of Steroid hormone receptor ERR1 (Homo sapiens) (P11474 whole entry, looked up): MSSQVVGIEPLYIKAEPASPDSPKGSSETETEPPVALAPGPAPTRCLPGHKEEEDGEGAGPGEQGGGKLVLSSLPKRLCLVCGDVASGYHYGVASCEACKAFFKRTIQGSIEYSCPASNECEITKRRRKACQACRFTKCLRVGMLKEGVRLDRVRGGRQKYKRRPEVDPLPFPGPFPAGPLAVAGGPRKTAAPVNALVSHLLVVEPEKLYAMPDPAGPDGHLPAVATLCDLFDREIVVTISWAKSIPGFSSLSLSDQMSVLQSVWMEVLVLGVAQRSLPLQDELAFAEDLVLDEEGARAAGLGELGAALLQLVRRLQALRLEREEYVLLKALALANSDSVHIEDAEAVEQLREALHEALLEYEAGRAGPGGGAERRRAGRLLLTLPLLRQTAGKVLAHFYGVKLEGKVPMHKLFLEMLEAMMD

Row | Compound | outcome | AC50
1 | CCCCC(CC)COC(=O)CS (centres undefined) | inactive | 
2 | c1cc(N(CC2CO2)CC2CO2)ccc1Cc1ccc(N(CC2CO2)CC2CO2)cc1 (centres undefined) | inactive | 
3 | C=CCOC(=O)C(=C)C | inactive | 
4 | O=[N+]([O-])c1ccccc1C(F)(F)F | inactive | 
5 | CC/C=C\CCCCCO | inactive | 
6 | O=C(OCc1ccccc1)c1ccccc1 | inactive | 
7 | CCCCCCCC#N | inactive | 
8 | OCCOCCOCCOCCOCCO | inactive | 
9 | COC(=O)/C=C\C(=O)OC | inactive | 
10 | CCCCCCC1CCC(=O)O1 (centres undefined) | inactive | 
11 | CCCCCCC1CCCC(=O)O1 (centres undefined) | inactive | 
12 | NCc1ccccc1 | inactive | 
13 | O=C(O)Cc1c[nH]c2ccccc12 | inactive | 
14 | CCC(C)(CCC(C)C)C(=O)O (centres undefined) | inactive | 
15 | CCCCCC1CCCC(=O)O1 (centres undefined) | inactive | 
16 | CC=CC(=O)O | inactive | 
17 | CN(C)N=Nc1ccccc1 | inactive | 
18 | O=C(C(=O)c1ccccc1)c1ccccc1 | inactive | 
19 | CCC(C)C1N=C(C)C(C)S1 (centres undefined) | inactive | 
20 | O=C(O)/C=C\C(=O)O | inactive | 
21 | O=S(=O)(O)c1cccc2ccccc12 | inactive | 
22 | CCO[Si](OCC)(OCC)c1ccccc1 | inactive | 
23 | O=C1NC(=O)[C@@H]2CC=CC[C@H]12 | inactive | 
24 | CCOC(=O)c1ccccc1 | inactive | 
25 | NC(N)=Nc1nc(CSCCC(N)=NS(N)(=O)=O)cs1 | inactive | 
26 | CCCCNC(N)=O | inactive | 
27 | CCO[Si](CCCN)(OCC)OCC | inactive | 
28 | O=C(c1ccccc1)c1ccccc1O | inactive | 
29 | CCCCCCCCCCCCCCCCCC[N+](C)(C)C |  | 33.8 µM (active)
